Results reported in PubChem BioAssay AID1066 (SRMLSC, 2008).
The campaign covered roughly 190,000 compounds. About 790 (0.42%) were called active.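 How the source made its calls: active means inhibition above a set limit, the median over all tested compounds plus 3 SD (cut at about 9.5% in these data); inconclusive means no clear call, values can overlap the other calls; inactive means the rest.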 The sample as a whole holds a higher share of actives than the screen did.

These molecules were tested on HMG-CoA reductase (Enterococcus faecalis, mvaE) (assay: inhibitors of E. faecalis class II HMGR, primary screen, biochemical, Enterococcus faecalis (AID 1066;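 further: enzyme runs in reverse so mevalonate oxidation gives rising NADPH absorbance; 0% = complete reaction with DMSO and 100% = background rate lacking mevalonate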)). Conditions: purified E. faecalis HMGR, NADPH absorbance 340 nm kinetic; at 10 µM; hits give high values.

Compound | inhibition
CN(C)CCCN=Cc1c(O)n(Cc2ccco2)c(=O)[nH]c1=O | 6.16% (inactive)
COc1ccc(CCn2c(O)c(C=NCCCn3ccnc3)c(=O)[nH]c2=O)cc1OC | 13.7% (active)
O=C(O)CCn1cc(C=C2C(=O)NC(=S)NC2=O)c(-c2cccc(Br)c2)n1 | 1.54% (inactive)
CN(C)c1nc(N(C)C)nc(N(C#N)CCCl)n1 | -6.92% (inactive)
COc1ccc(CCn2c(O)c(C=NC3CC3)c(=O)[nH]c2=O)cc1OC | -3.24% (inactive)
